Screening results from PubChem.
KB-V1 MDR tox: qHTS assay for MDR1-selective chemotherapeutics: Primary screen using the drug-selected MDR subline cells KB-V1. Potency, µM (top dose mostly 46.1 µM), actives largely listed as cytotoxic. AID 1347076, 2019. KB-V1 MDR cells viability, CellTiter-Glo, 72 h. 3.4% of 400,000 active; further: nearly all actives have a fitted effect of over 60% in size
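KB-V1 MDR subline cells in DMEM (phenol-red free, 10% FBS) exposed to compounds in qHTS concentration series for 72 h at 37 degrees C. Viability read by CellTiter-Glo luminescence; concentration-effect curves fitted after normalization and correction.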
HT1080 IDH1KD tx: qHTS for induction of synthetic lethality in tumor cells producing 2HG: qHTS for the HT-1080-IDH1KD cell line; Potency, µM (series often up to 46.1 µM), actives largely listed as cytotoxic; HT-1080 IDH1 knockdown viability, ATP luminescence, 48 h; AID 686971, 2013; 2% of 360,000 active
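HT-1080-IDH1KD cells (IDH1 knocked down), 750/well in RPMI with 5% FBS, treated with compound 48 h at 37 degrees C. Viability by CellTiter-Glo luminescence, normalised to DMSO and no-cell wells; concentration-response curves classed.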
HT1080NT lethal: qHTS for induction of synthetic lethality in tumor cells producing 2HG: qHTS for the HT-1080-NT fibrosarcoma cell line; Potency, µM (top dose mostly 46.1 µM), usual class: cytotoxic; AID 686970, 2013; HT-1080-NT fibrosarcoma viability, CellTiter-Glo ATP luminescence, 48 h; 1.6% of 360,000 active;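 further: NT is the 2HG producing partner of a matched IDH1 knockdown line; nearly all actives have a fitted effect of over 55% in size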
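Toxicity toward the 2HG-producing NT line was scored as %Activity, normalised to DMSO and no-cell wells, from CellTiter-Glo luminescence after 48 hours' treatment.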
KB-3-1 cytotox: qHTS assay for MDR1-selective chemotherapeutics: Primary screen using the parental adenocarcinoma cell KB-3-1; 1.4% of 400,000 active; Potency, µM (highest dose often 46.1 µM), most hits filed as cytotoxic; KB-3-1 viability, CellTiter-Glo ATP luminescence, 72 h; further: nearly all actives have a fitted effect of over 60% in size
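72 h, 37 °C compound treatment of KB-3-1 parental cells; CellTiter-Glo added, 10 min, luminescence read. Data corrected against DMSO-only plates and normalized before curve fitting.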
IL1B secr inh: qHTS for Inhibitors of Inflammasome Signaling: IL-1-beta AlphaLISA Primary Screen; THP-1 LPS/ATP IL-1B secretion, AlphaLISA, 16 h; stronger effect = lower value; activity change, % at 57.5 µM; AID 743279, 2014; 4.7% of 360,000 active; in the data active means activity change below about -50%; inconclusive means mostly about -30% to -49%
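THP-1 cells pretreated 1 hr with compounds (up to 57.5 uM final), then stimulated with LPS (250 ng/mL final) plus ATP (1.25 mM final); secreted IL-1B measured by AlphaLISA after 16 hr, decreased signal indicating inhibition.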
Hits are given with their value; - = inactive; ? = inconclusive; . = not tested or not shown; ! = not confirmed by another sample. An excerpt weighted towards active compounds, which were near 8.8% of everything screened. Unless noted, the call rests on the fitted dose curve; in most records, active means well fitted curve in the direction sought with a large enough effect; inconclusive means small, poorly fitted or top-dose-only effect, or another doubt; inactive means no such curve, though single readings can be large; an effect the other way counts as inactive or inconclusive.

SMILES | KB-V1 MDR tox | HT1080 IDH1KD tx | HT1080NT lethal | KB-3-1 cytotox | IL1B secr inh
Cc1ccc(-c2c(C(=O)N(C)Cc3ccccc3)oc(=O)c3ccccc23)cc1 | 4.6µM! | - | - | 18µM! | -
CC(C)(C)NCc1cc(Br)ccc1OCc1cccs1 | - | - | - | - | -59
Cc1nc(N2CCC(C)CC2)c2oc3ccccc3c2n1 | 21µM | ? | ? | ? | -
C[C@@H](C(=O)Nc1ccc2ccccc2c1)[C@@H]1C[C@@]1(C)[C@@H](NC(=O)c1cnccn1)c1ccccc1 | - | - | - | - | -
Cc1ccc(C)c(NC(=O)Cn2cc(S(=O)(=O)c3ccc(F)cc3)c(=O)c3cc(F)ccc32)c1 | ? | . | . | - | .
O=C(Nc1cccc(S(=O)(=O)NCc2ccco2)c1)c1cc(-c2ccc(F)cc2)nc2ccccc12 | ? | ? | ? | ? | -77
CCc1nc2ccc(C(=O)Nc3cc(-c4ccccc4)ccc3OC)cn2c1N(C)Cc1nccs1 | - | 23µM | ? | ? | -80
Clc1ccc(-c2cn3c(n2)-c2ccccc2C3)cc1Cl | 15µM | - | - | - | -
OC(Cc1ccccc1Br)c1ncc(-c2cccc(C(F)(F)F)c2)[nH]1 (stereo not given) | ? | 16.4µM | ? | - | -61.4
CC(C)NC(=O)Cn1c(SCC(=O)NC2CCCC2)nc2ccccc21 | - | - | - | - | -
O=C(c1ccco1)N1CCN(C(=O)c2sccc2-c2ccccc2)CC1 | 12µM | - | - | - | -
O=C(OCCN1C(=O)c2cccc3c(N4CCOCC4)ccc(c23)C1=O)c1ccc(Cl)cc1Cl | ? | 2.3µM | 1.8µM | ? | -
CCC(=O)Nc1nc(C)c(-c2csc(Nc3cccc(C(=O)O)c3)n2)s1 | - | - | - | - | -
Cc1ccc([C@@H]2CC=C(C(=O)O)[C@H](c3ccccc3)N2S(=O)(=O)c2ccccc2C)cc1 | - | - | - | - | -
CCOC(=O)CSc1nc2ccccc2n2c(C)nnc12 | - | - | - | - | -
CCN(CC)CCOc1ccc(Br)cc1 | - | - | - | - | -
Fc1ccc(-n2cc(-c3ccccc3)[n+]3c2SCC3)cc1 | - | ? | - | ? | -
CC(C)(C)c1cc(NC(=O)Nc2ccc(Cl)cc2Cl)no1 | - | ? | ? | - | -
CCc1ccc(-n2c(=O)c3c(C)c(C)sc3n(CC(=O)NCC3CCCO3)c2=O)cc1 (stereo not given) | - | - | - | - | -
COc1ccc(NC(=O)COC(=O)[C@@H](NC(=O)c2c(F)cccc2F)C(C)C)cc1 | - | - | - | - | -
CC(C)CN1C(=O)CSCC1(C)C(=O)NC(C)C (stereo not given) | - | - | - | - | -67.9
C=CC[C@@H](CC(=O)N(CCO)Cc1ccccc1)C(=O)NCCOC(=O)[C@@H](CC=C)Cc1ccc(F)cc1 | - | - | - | - | -
CCOc1ccc(-c2cc3cc(OC)c(OC)cc3c(C)n2)cc1 | - | - | - | - | -
O=C1CCCc2c1cc(C(=O)NCc1ccco1)c(=O)n2-c1ccc(Cl)cc1 | 16.4µM | - | - | ? | -
CN1CCN(c2ncnc3c2ncn3[C@H]2CN(Cc3ccc(-c4ccccc4)cc3)C[C@@H](CO)O2)CC1 | - | 9.2µM | 18.4µM | - | -
SMILES | KB-V1 MDR tox | HT1080 IDH1KD tx | HT1080NT lethal | KB-3-1 cytotox | IL1B secr inh
C=CCSc1nc(-c2ccccc2)c(C#N)c(=O)[nH]1 | - | - | - | - | -
CC(C)C(NC(=O)c1ccccc1)C(=O)NC1=NCCS1 (stereo not given) | - | - | - | - | -
CC(NCC(=O)Nc1ccccc1C(=O)NC1CC1)c1ccc(F)cc1F (stereo not given) | ? | - | - | - | -
[O-]C1=N[N+](=C(c2ccccc2)c2ccccc2)C1 | - | - | - | - | -
O=[N+]([O-])c1ccc(N2CCOCC2)cc1NC(c1ccccc1)c1ccccc1 | 16µM | - | - | - | -
Cc1cc(C)n(-c2ccc(Cl)c(C(=O)OCC(N)=O)n2)n1 | - | - | - | - | -
